Pol beta inh = blocks human DNA polymerase beta activity. P06746. 340,000 compounds, 1.3% hits. Potency, µM (highest dose often 114 µM), for the others: at the highest dose activity change, negative = inhibition, usual class: inhibitors. Pol beta primer extension/strand displacement, fluorescence kinetic; also: potency is read from the fitted curve at half-maximal effect; % is scaled to controls: 0 for no effect and ±100 for the full control effect
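Human Pol beta at 10 nM; strand-displacement substrate 50 nM final. Compound exposure 15 min at room temperature before start, reaction 10 min at room temperature.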
Pol eta inh-1 = DNA polymerase eta (human) inhibition | Q9Y253 | recombinant Pol eta, fluorescent DNA replication assay | Potency, µM (titrated, usually from 114 µM), for the others: at the highest dose activity change, negative = inhibition, hits mostly inhibitors | 390,000 compounds, 1.2% hits; also: potency is read from the fitted curve at half-maximal effect; % is scaled to controls: 0 for no effect and ±100 for the full control effect
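Fluorescent replication assay: 50 nM final substrate added after a 15 min room-temperature compound preincubation with 10 nM enzyme. Signal taken at 0 min and again at 10 min.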
PI5P4Ka inh = blocks human PI5P4K alpha kinase activity | max response, % | PI5P4Kalpha enzyme, ADP-Glo luminescence, 60 min; hits give low values | AID 652105 | 330,000 compounds, 1.2% hits | P48426; active = max response of -50% or lower; inconclusive = between -30% and -50%; inactive = -30% or higher; also: value at the top dose of about 77 µM; % is scaled to controls: 0 for no effect and ±100 for the full control effect
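Quantitative HTS of the MLSMR library against PI5P4Kalpha with substrate. ATP added last at 5 microM final; room temperature, 60 minutes. Remaining ATP depleted, ADP converted and read as luminescence.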
FEN1 inh = inhibitors of human flap endonuclease 1 | Recombinant FEN1 flap cleavage, fluorescence, 15 min | Potency, µM (doses to about 114 µM), without a hit: at the top dose activity change, negative = inhibition, usual class: inhibitors | 390,000 compounds, 0.35% hits; also: potency is read from the fitted curve at half-maximal effect; % is scaled to controls: 0 for no effect and ±100 for the full control effect; nearly all actives have a fitted effect of over 65% in size
Target sequence (P39748 whole entry, looked up): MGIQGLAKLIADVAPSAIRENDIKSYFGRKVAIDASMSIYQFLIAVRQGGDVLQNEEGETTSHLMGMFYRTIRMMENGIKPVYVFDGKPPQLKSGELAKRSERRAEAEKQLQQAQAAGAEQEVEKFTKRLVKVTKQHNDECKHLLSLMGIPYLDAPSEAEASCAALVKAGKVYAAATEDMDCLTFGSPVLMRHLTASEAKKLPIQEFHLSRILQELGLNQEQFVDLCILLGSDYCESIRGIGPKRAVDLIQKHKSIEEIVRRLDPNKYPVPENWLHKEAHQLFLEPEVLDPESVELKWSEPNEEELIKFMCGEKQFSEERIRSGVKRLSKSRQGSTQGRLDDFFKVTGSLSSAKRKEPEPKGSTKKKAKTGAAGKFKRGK
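Reaction started by adding substrate (50 nM final) to 10 nM enzyme after 15 min room-temperature compound preincubation. Reads at 0 and 15 min, with data normalized and fitted to a four-parameter Hill equation.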
Pol kappa inh-1 = inhibitors of human DNA polymerase kappa; AID 588579; 400,000 compounds, 0.53% hits; Potency, µM (doses to about 107 µM), inactives show top-dose activity, negative = inhibition, hits mostly inhibitors; purified Pol kappa, fluorescent DNA synthesis assay, 10 min; Q9UBT6; also: potency is read from the fitted curve at half-maximal effect; % is scaled to controls: 0 for no effect and ±100 for the full control effect
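Fluorescent qHTS in 1536-well format: enzyme (10 nM) and compound sat 15 min at room temperature before 50 nM substrate (final) was added. Signal taken at 0 and 10 min; no-enzyme buffer wells were negative controls.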
Pol iota inh = inhibitors of human DNA polymerase iota; Potency, µM (top dose mostly 115 µM), without a hit: at the highest dose activity, negative = inhibition, actives largely listed as inhibitors; 390,000 compounds, 1% hits; Q9UNA4; Pol iota fluorescent replication assay, 10 min; also: potency is read from the fitted curve at half-maximal effect
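Pol iota at 10 nM preincubated 15 min with compounds at room temperature; reaction started with fluorescent substrate, 50 nM final. Fluorescence read kinetically at 0 and 10 min; buffer-only wells as negative control.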
GALK inh confirm = galactokinase (human) inhibition, confirmation. shares compounds with Pol eta inh-1. AID 2015. purified GALK, Kinase-Glo ATP depletion luminescence. 150 compounds, 70% hits. Potency, µM (highest dose often 115 µM), for inactives: top-dose activity, negative = inhibition, hits mostly inhibitors
GALK redox cs = counter-screen for GALK inhibitors: redox cycling H2O2 generation. Potency, µM (top dose mostly 115 µM), for inactives: at the top dose activity change, negative = H2O2 signal, actives largely listed as inhibitors. Phenol red-HRP H2O2 redox cycling, absorbance 600 nm. 150 compounds, 40% hits. shares compounds with Pol eta inh-1
HEK293 viability = HEK-293 cytotoxicity, GALK inhibitor secondary; shares compounds with Pol eta inh-1; HEK-293 viability, ATP luminescence (CellTiter-Glo), 24/48 h; Potency, µM (top dose mostly 46.1 µM), inactives show top-dose activity change, negative = cytotoxicity, hits mostly inhibitors; 170 compounds, 10% hits; AID 2547; also: potency is read from the fitted curve at half-maximal effect; % is scaled to controls: 0 for no effect and ±100 for the full control effect
Pol kappa inh-2 = Pol kappa (human) inhibition, cherry-pick confirmation; shares compounds with Pol eta inh-1; purified Pol-kappa, fluorescent strand-displacement substrate; Potency, µM, hits mostly inhibitors; 920 compounds, 76% hits; AID 720501; also: potency is read from the fitted curve at half-maximal effect
Pol eta inh-2 = Pol eta (human) inhibition, cherry-pick confirmation; 2,600 compounds, 64% hits; Potency, µM, hits mostly inhibitors; shares compounds with Pol eta inh-1; Pol eta primer extension, TAMRA/BHQ fluorescence, 10 min; also: potency is read from the fitted curve at half-maximal effect
* hit, by the source's call; ? = inconclusive; · = no result given; [ ] = dose if it differs, or a comment. A selection: hits, their analogues and other compounds. The true share with any hit is near 2.8%. Unless noted, calls follow the shape of the dose curve; as a rule, active = well fitted curve in the direction sought with a large enough effect; inconclusive = small, poorly fitted or top-dose-only effect, or another doubt; inactive = no such curve, though single readings can be large; an effect the other way counts as inactive or inconclusive.

SMILES	Pol beta inh	Pol eta inh-1	PI5P4Ka inh	FEN1 inh	Pol kappa inh-1	Pol iota inh	Pol kappa inh-2	Pol eta inh-2	others
CNc1nc2c(N)ncnc2n1[C@@H]1O[C@@H]2COP(=O)(O)O[C@H]2[C@H]1O	·	·	·	·	13%[60.1 µM]	·	·	·
O=C(Nc1nc(-c2ccccc2)cs1)c1ccc(=O)[nH]c1	1%	-15%	2	-10%	-2%	147%	·	·
O=C(O)C1Cc2ccccc2CN1C(=O)COc1ccc(Cl)cc1Cl (stereo unspecified)	?	25µM*	3	-1%	-42%	12%	·	?
CCOc1ccccc1N(CC(=O)NCCSc1ccccc1)S(C)(=O)=O	-26%	-11%	-5	2%	-1%	79%	·	·
O=C(O)c1cccc(Cn2c(Cl)c(/C=N/Nc3ccccc3)sc2=O)c1	-4%	45µM*	-64*	-6%	?	?	·	?
C=CCN(C(=O)CCC(=O)Nc1cc(C)on1)C(C(=O)NC(C)(C)C)c1ccc(OC)cc1 (stereo unspecified)	4%	-4%	4	-7%	-2%	148%	·	·
O=C1CC(c2ccccc2)CC2=C1C1(CCCC1)N=C(Nc1nc3ccccc3o1)N2 (stereo unspecified)	·	·	·	·	·	·	·	·	HEK293 viability=-3%
Nc1c(C=C2C=CC(=O)C=C2)c(=O)nc2sc(CC(=O)N3CCCCC3)nn12	-19%	40µM*	?	-26%	-24%	?	·	76*
Cn1nnnc1SCC1=C(C(=O)O)N2C(=O)C(NC(=O)Cn3nc(C(F)F)cc3C3CC3)C2SC1 (stereo unspecified)	18µM*	20µM*	1	0%	?	35µM*	·	?
COc1cc(/C=C2\C(=O)ON=C2c2ccccc2)cc(Br)c1O	2%	45µM*	-85*	?	2%	?	·	·	GALK inh confirm=38µM*;GALK redox cs=-2%;HEK293 viability=-17%
COc1cc2c(cc1O)C(CSC)Cc1cc3c(cc1N(C)CC2)OCO3 (stereo unspecified)	·	-9%	3	·	·	·	·	·
CC(=O)Nc1cccc(NC(=O)c2c(-c3ccccc3)c(-c3ccccc3)nn(C)c2=O)c1	27%	-20%	·	-16%	0%	-4%	·	·
Cc1[nH]n(-c2ncc(-c3ccccc3)s2)c(=O)c1C(c1ccc(Cl)cc1)C(C#N)C#N (stereo unspecified)	32µM*	28µM*	?	-7%	?	?	·	?
Cc1ccccc1NC1=C/C(=N\S(=O)(=O)c2ccc(C(=O)O)cc2)c2ccccc2C1=O	35µM*	5µM*	-29	50µM*	-11%	0.89µM*	·	·	GALK inh confirm=8.4µM*;GALK redox cs=5.3µM*;HEK293 viability=25µM*
NC(=O)c1c(NC(=O)CS(=O)(=O)c2ccc(Cl)cc2)sc2c1CCCCC2	?	7%	·	-11%	-7%[60.1 µM]	-19%	·	·
CCCN(CCC)c1nn2c(=O)c(C(=O)NCc3cc(Br)ccc3OC)cnc2s1	0%	-3%	·	-2%	-17%	-20%	·	·
COc1ccccc1/C=C/c1ccnc2ccccc12	·	·	·	-8%	-3%	11%	·	·
N#C/C(=C\c1ccc2c(c1)OCO2)C(N)=S	34%	-1%	-6	-10%	0%	?	·	·
